Bioassay records: PubChem, several laboratories
PERK inh = blocks human PERK kinase; inhibition, % at 5.6 µM; 220,000 compounds, 0.17% hits; Q9NZJ5; CHO PERK-DD fusion, SEAP luminescence translation reporter;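 active means inhibition above the mean inhibition of all tested compounds plus 3 SD, set separately per screening campaign, cut at about 2.9% in these data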;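 further: PERK kinase domain activated by AP20187 dimerizer at 100 nM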
eIF4E-4G inh = eIF4E/eIF4G interaction inhibition in translation initiation | AID 782 | P63073+Q04637 | 220,000 compounds, 0.37% hits | TR-FRET eIF4E-eIF4GI(517-606) binding, 2 h | inhibition, % at 21.7 µM;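 active means inhibition above about 30%, limit read from the data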
MLLE-PAM2 inh = blocks PAM2 peptide binding to the PABP1 MLLE domain; GST-MLLE / FITC-PAM2 fluorescence polarization; inhibition, % at 20 µM; 360,000 compounds, 0.36% hits; in the data active means inhibition above about 35%, passing the limit was not always enough
PfM18AAP inh-1 = blocks P. falciparum M18 aspartyl aminopeptidase; 290,000 compounds, 1.2% hits; inhibition, % at 7.35 µM; AID 1822; recombinant PfM18AAP, H-Glu-NHMec fluorogenic cleavage;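 active means inhibition above the campaign mean inhibition over all tested compounds plus 3 SD, cut at about 28% in these data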
eIF4H inh = inhibitors of RNA binding by human eIF4H | eIF4H fluorescence polarization binding assay | 290,000 compounds, 0.94% hits | inhibition, % at 35 µM | AID 2012;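 further: calls also rest on retests at 20 µM and on dose response follow-up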
PABP FP inh = blocks human PABP binding to poly(A) RNA; P11940; fluorescence polarization; inhibition, % at 35 µM; 290,000 compounds, 1% hits; AID 2014;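 further: calls also rest on retests at 20 µM and on dose response follow-up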
PfM18AAP inh-2 = PfM18AAP inhibition, confirmation; shares compounds with PfM18AAP inh-1; recombinant PfM18AAP, H-Glu-NHMec fluorogenic cleavage; inhibition, % at 7.35 µM; 2,400 compounds, 28% hits; AID 2170;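 active means mean inhibition over replicate wells above the hit cutoff set for the earlier primary screen, cut at about 29% in these data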
CTSL1 counter = counter-screen for PFM18AAP inhibitors: confirmation of human cathepsin L inhibitors | shares compounds with PfM18AAP inh-1 | purified cathepsin L1, Z-Leu-Arg-MCA fluorescence | inhibition, % at 5.96 µM | 2,400 tested, under 10 active;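 active means average inhibition across replicates above the hit cutoff set in the earlier primary screen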
Numbers stand for hits. Rows were chosen to be rich in hits. Some 2.4% of all compounds tested hit in one or more screens of this group. Unless noted, how the calls were made is not given here.

What do the screens show for `CC1=C[C@@H]2c3cccc4[nH]cc(c34)C[C@H]2N(C)C1`?
MLLE-PAM2 inh: inactive; PfM18AAP inh-1: 48; eIF4H inh: inconclusive; PABP FP inh: inconclusive; PfM18AAP inh-2: inactive; CTSL1 counter: inactive

How did C=CCN1CCc2cccc3c2[C@H]1Cc1ccc(O)c(O)c1-3 do in these assays?
MLLE-PAM2 inh: inactive; PfM18AAP inh-1: 62; eIF4H inh: inactive; PABP FP inh: inactive; PfM18AAP inh-2: 56; CTSL1 counter: inactive

How did CSc1nc(N2CCN(C)CC2)c2ccccc2n1 do in these assays?
PERK inh: inactive; eIF4E-4G inh: inactive; MLLE-PAM2 inh: inactive; PfM18AAP inh-1: inactive; eIF4H inh: inactive; PABP FP inh: inactive

How did O=c1[nH]c(=O)n(-c2cccc(F)c2)c(O)c1/C=C1\C=Nc2ccccc21 do in these assays?
MLLE-PAM2 inh: inactive; PfM18AAP inh-1: 34; eIF4H inh: inconclusive; PABP FP inh: inconclusive; PfM18AAP inh-2: 45; CTSL1 counter: inactive

Results for Cc1cc(/C=C2\C(=O)NC(=O)N(c3ccc(Br)cc3)C2=O)c(C)n1-c1cc(C(=O)O)cc(C(=O)O)c1 ?
MLLE-PAM2 inh: inactive; PfM18AAP inh-1: 35; eIF4H inh: inactive; PABP FP inh: inactive; PfM18AAP inh-2: inactive; CTSL1 counter: inactive

What do the screens show for `CC(C(=O)c1ccc(Cl)cc1Cl)n1cncn1` (stereo not given)?
MLLE-PAM2 inh: inactive; PfM18AAP inh-1: 65; eIF4H inh: inactive; PABP FP inh: inactive; PfM18AAP inh-2: 54; CTSL1 counter: inactive

How did Cn1c(O)c(C=NCCN2CCOCC2)c(=O)n(C)c1=S do in these assays?
PERK inh: inactive; eIF4E-4G inh: inactive; MLLE-PAM2 inh: inactive; PfM18AAP inh-1: inactive; eIF4H inh: inactive; PABP FP inh: inactive

Results for O=C(O)c1ccc(-n2c(O)c(/C=C3\C=Nc4ccccc43)c(=O)[nH]c2=O)cc1 ?
MLLE-PAM2 inh: inactive; PfM18AAP inh-1: 48; eIF4H inh: inconclusive; PABP FP inh: inconclusive; PfM18AAP inh-2: 53; CTSL1 counter: inactive

How did CC[n+]1c(/C=C/N(C)c2ccccc2)sc2ccc(Cl)cc21 do in these assays?
PERK inh: inactive; eIF4E-4G inh: inactive; MLLE-PAM2 inh: inactive; PfM18AAP inh-1: 36; eIF4H inh: inactive; PABP FP inh: inactive; PfM18AAP inh-2: inactive; CTSL1 counter: inactive

Results for O=C(Cc1ccccc1)OCC(=O)c1ccccc1 ?
MLLE-PAM2 inh: inactive; PfM18AAP inh-1: inactive; eIF4H inh: inactive; PABP FP inh: inactive

What do the screens show for `N/C(=N\N=C\c1ccc(O)cc1O)N[N+](=O)[O-]`?
PERK inh: inactive; eIF4E-4G inh: inactive; MLLE-PAM2 inh: inactive; PfM18AAP inh-1: 44; eIF4H inh: inactive; PABP FP inh: inactive; PfM18AAP inh-2: 65; CTSL1 counter: inactive

How did C/C(=N\NP(=S)(c1ccccc1)c1ccccc1)c1ccc(O)cc1O do in these assays?
PERK inh: inactive; eIF4E-4G inh: inactive; MLLE-PAM2 inh: inactive; PfM18AAP inh-1: inactive; eIF4H inh: inactive; PABP FP inh: inactive

How did CC12CCC(=O)CC1CCC1C2C(=O)CC2(C)C1CCC2(C)O (stereo not given) do in these assays?
MLLE-PAM2 inh: inactive

Results for Cc1cc(/C=C2/C(=O)NC(=O)N(c3ccc(Br)cc3)C2=O)c(C)n1C ?
PERK inh: inactive; eIF4E-4G inh: inactive; MLLE-PAM2 inh: inactive; PfM18AAP inh-1: inactive; eIF4H inh: inactive; PABP FP inh: inactive

What do the screens show for `C=CCN1CC[C@]23c4c5ccc(O)c4O[C@H]2C(=O)CC[C@@]3(O)[C@H]1C5`?
PERK inh: inactive; eIF4E-4G inh: inactive; MLLE-PAM2 inh: inactive; PfM18AAP inh-1: inactive; eIF4H inh: inactive; PABP FP inh: inactive

What do the screens show for `O=C(OCC(=O)c1ccc([N+](=O)[O-])cc1)/C(=C\c1ccc(Cl)cc1)NC(=O)c1ccccc1`?
PERK inh: inactive; eIF4E-4G inh: inactive; MLLE-PAM2 inh: inactive; PfM18AAP inh-1: 40; eIF4H inh: inactive; PABP FP inh: inactive; PfM18AAP inh-2: inactive; CTSL1 counter: inactive

Results for Oc1ccc(/C=N/NP(=S)(c2ccccc2)c2ccccc2)c(O)c1O ?
PERK inh: inactive; eIF4E-4G inh: inactive; MLLE-PAM2 inh: inactive; PfM18AAP inh-1: 33; PfM18AAP inh-2: inactive; CTSL1 counter: inactive

What do the screens show for `CC[n+]1c(/C=C/C=C/c2ccc(N(C)C)cc2)sc2ccccc21`?
PERK inh: inactive; eIF4E-4G inh: inactive; MLLE-PAM2 inh: inactive; PfM18AAP inh-1: inactive; eIF4H inh: inactive; PABP FP inh: inactive
